Results taken from the supplement of paper PMC4022240.
± gives the standard deviation.

T1: HaloTag-ATRX ADD domain (163-292)
T1 chain: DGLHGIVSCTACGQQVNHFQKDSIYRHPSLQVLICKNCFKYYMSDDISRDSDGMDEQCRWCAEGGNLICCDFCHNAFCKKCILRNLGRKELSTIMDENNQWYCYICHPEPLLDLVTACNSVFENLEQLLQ


Assays:
Assay in all cases: peptide microarray binding signal (635 nm), min-max normalized on array (fraction of array maximum); higher = stronger binding
Settings in all cases: peptide region: Unmod H2A variant
[1] = target: T1, HaloTag-ATRX ADD domain (163-292)
Summary of the method: (§1)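 Within each library, mean intensities of triplicate spots were min-max scaled to give the binding signal. The spots were histone 13-mer peptide–cellulose conjugates on nitrocellulose with a Cy3 tracer, blocked overnight at 4°C. They were then probed for 1 h at 4°C using biotin-labelled HaloTag reader fusions (10 nM to 1 μM) with streptavidin-Alexa Fluor 647 or rabbit histone antibodies (1:10,000 to 1:2,000) with anti-rabbit Alexa 647, and scanned at 635 nm for signal and 532 nm for misprints on an Axon GenePix 4000B.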

[2] = target: HaloTag-ING2 PHD (mouse Ing2 200-280)
Summary of the method: as §1

[3] = target: anti-H3K4me3 antibody ab8580
Summary of the method: as §1

[4] = target: anti-H3K9me3 antibody ab8898
Summary of the method: as §1

[5] = binder concentration: 1:2,000 dilution
[6] = binder concentration: 1:10,000 dilution

Binder | peptide microarray binding signal ([1]; binder concentration: 50 nM) | peptide microarray binding signal ([1]; binder concentration: 500 nM) | peptide microarray binding signal ([2]; binder concentration: 10 nM) | peptide microarray binding signal ([2]; binder concentration: 100 nM) | peptide microarray binding signal [3, 5] | peptide microarray binding signal [3, 6] | peptide microarray binding signal [4, 5] | peptide microarray binding signal [4, 6]
GNASRDNKKTRII [Unmod H2A variant G N A S R D N K K T R I I] | 0.0142 ± 0.00075 | 0.00895 ± 0.0037 | 0.0031 ± 0.00011 | 0.00673 ± 0.00046 | 0.000396 ± 2.5e-05 | 0.0012 ± 4.3e-05 | 0.000272 ± 4.9e-06 | 0.00075 ± 7.9e-06
QGGKARAKAKTRS [Unmod H2A variant Q G G K A R A K A K T R S] | 0.00784 ± 0.00021 | 0.0153 ± 0.0011 | 0.00298 ± 0.00012 | 0.00496 ± 0.00036 | 0.00125 ± 0.00024 | 0.000685 ± 7.2e-06 | 0.000408 ± 1.4e-05 | 0.000404 ± 4.4e-06
RSSRAGLQFPVGR [Unmod H2A variant R S S R A G L Q F P V G R] | 0.0275 ± 0.0053 | 0.0768 ± 0.0024 | 0.0177 ± 0.0021 | 0.0277 ± 0.0034 | 0.00311 ± 0.00055 | 0.00148 ± 3.8e-05 | 0.0008004 ± 6.8e-06 | 0.0011 ± 2.2e-05
AGLQFPVGRIHRL [Unmod H2A variant A G L Q F P V G R I H R L] | 0.0361 ± 0.0039 | 0.0377 ± 0.0043 | 0.0334 ± 0.0037 | 0.0514 ± 0.0061 | 0.00361 ± 0.0021 | 0.00628 ± 0.00018 | 0.00281 ± 0.00024 | 0.00686 ± 0.00042
RAKAKTRSSRAGL [Unmod H2A variant R A K A K T R S S R A G L] | 0.0117 ± 0.00045 | 0.0611 ± 0.039 | 0.00531 ± 0.00038 | 0.0242 ± 0.0082 | 0.00328 ± 0.00034 | 0.00165 ± 3.2e-05 | 0.000966 ± 0.00011 | 0.0011 ± 1.1e-05
ILELAGNAARDNK [Unmod H2A variant I L E L A G N A A R D N K] | 0.048 ± 0.0046 | 0.0752 ± 0.011 | 0.0242 ± 0.0025 | 0.0721 ± 0.0091 | 0.0104 ± 0.0051 | 0.015 ± 0.0031 | 0.00921 ± 0.0019 | 0.0132 ± 0.0022
KGNYAERIGAGAP [Unmod H2A variant K G N Y A E R I G A G A P] | 0.0345 ± 0.0048 | 0.0994 ± 0.0054 | 0.0206 ± 0.00047 | 0.0279 ± 0.0038 | 0.00668 ± 0.0046 | 0.00953 ± 0.0009 | 0.005421 ± 1.8e-05 | 0.00611 ± 0.0016
MAAVLEYLTAEIL [Unmod H2A variant M A A V L E Y L T A E I L] | 0.0107 ± 0.00027 | 0.00667 ± 0.00052 | 0.00173 ± 2.1e-05 | 0.000992 ± 2.8e-05 | 0.00829 ± 0.0044 | 0.00217 ± 3.9e-05 | 0.000529 ± 1.3e-05 | 0.00075 ± 1.6e-05
DNKKTRIIPRHLQ [Unmod H2A variant D N K K T R I I P R H L Q] | 0.0223 ± 0.0044 | 0.0112 ± 0.0059 | 0.00245 ± 9.1e-05 | 0.0078 ± 0.0012 | 0.000472 ± 9.6e-05 | 0.00183 ± 0.00033 | 0.000317 ± 2.5e-05 | 0.000923 ± 7.7e-05
GAGAPVYLAAVLE [Unmod H2A variant G A G A P V Y L A A V L E] | 0.0133 ± 0.00042 | 0.00505 ± 0.0014 | 0.0031 ± 0.00049 | 0.0137 ± 0.00099 | 0.000189 ± 8.9e-06 | 0.0016 ± 2.7e-05 | 0.000423 ± 1.1e-05 | 0.00104 ± 2.8e-05
AGLQFPVGRVHRL [Unmod H2A variant A G L Q F P V G R V H R L] | 0.0745 ± 0.019 | 0.0998 ± 0.058 | 0.0252 ± 0.0093 | 0.0507 ± 0.015 | 0.00176 ± 0.00047 | 0.00793 ± 0.00092 | 0.00307 ± 0.00038 | 0.00542 ± 0.00044
GAGAPVYMAAVLE [Unmod H2A variant G A G A P V Y M A A V L E] | 0.0137 ± 0.00082 | 0.0173 ± 0.0023 | 0.0083 ± 0.0011 | 0.0205 ± 0.0014 | 0.00425 ± 0.00061 | 0.0016 ± 0.00012 | 0.000846 ± 4.3e-05 | 0.00144 ± 3.7e-05
KGNYSERVGAGAP [Unmod H2A variant K G N Y S E R V G A G A P] | 0.019 ± 0.0052 | 0.0303 ± 0.012 | 0.00692 ± 0.0004 | 0.0104 ± 0.0025 | 0.00799 ± 0.00061 | 0.00223 ± 0.00022 | 0.00116 ± 9.9e-05 | 0.00115 ± 5.3e-05
RAKSKSRSSRAGL [Unmod H2A variant R A K S K S R S S R A G L] | 0.0102 ± 0.0014 | 0.00576 ± 0.0015 | 0.00645 ± 0.0004 | 0.0116 ± 0.0028 | 0.000472 ± 4.5e-05 | 0.00165 ± 3.2e-05 | 0.0005588 ± 5.2e-06 | 0.00127 ± 2.5e-05
KGNYAERVGAGAP [Unmod H2A variant K G N Y A E R V G A G A P] | 0.0103 ± 0.00041 | 0.0165 ± 0.00062 | 0.0105 ± 0.0025 | 0.034 ± 0.0024 | 0.00546 ± 0.001 | 0.00171 ± 6.5e-05 | 0.00116 ± 9.3e-05 | 0.00075 ± 2.1e-05
LAAVLEYLTAEIL [Unmod H2A variant L A A V L E Y L T A E I L] | 0.0089 ± 0.00038 | 0.00462 ± 0.00017 | 0.00215 ± 4.5e-05 | 0.00184 ± 0.00015 | 0.00238 ± 0.0001 | 0.000913 ± 1.6e-05 | 0.0003775 ± 3.7e-06 | 0.00075 ± 7.9e-06
YLTAEILELAGNA [Unmod H2A variant Y L T A E I L E L A G N A] | 0.0171 ± 0.0047 | 0.00443 ± 0.0022 | 0.00203 ± 0.00013 | 0.00149 ± 4.1e-05 | 0.000717 ± 0.00017 | 0.00126 | 0.000664 ± 3.6e-05 | 0.00196 ± 0.00018
RAKAKSRSSRAGL [Unmod H2A variant R A K A K S R S S R A G L] | 0.00771 ± 0.00081 | 0.0133 ± 0.001 | 0.00615 ± 0.00015 | 0.0141 ± 0.0012 | 0.000868 ± 0.00013 | 0.0012 ± 1.2e-05 | 0.0004379 ± 4.2e-06 | 0.00098 ± 1.7e-05
GNAARDNKKTRII [Unmod H2A variant G N A A R D N K K T R I I] | 0.0155 ± 0.0014 | 0.0214 ± 0.0004 | 0.003223 ± 1.8e-05 | 0.0051 ± 0.00053 | 0.00162 ± 0.0002 | 0.000799 ± 8.3e-06 | 0.000362 ± 6.3e-06 | 0.000577 ± 6.2e-06
ILELAGNASRDNK [Unmod H2A variant I L E L A G N A S R D N K] | 0.0191 ± 0.0013 | 0.04029 ± 0.00036 | 0.00734 ± 0.00031 | 0.0487 ± 0.0018 | 0.0164 ± 0.0026 | 0.00354 ± 0.00017 | 0.00523 ± 0.00098 | 0.00536 ± 0.0001
